Compounds with a hit are over-represented: about 13% of the library has one in this group of screens.
CHOP inh – CHOP inhibition in unfolded protein response. CHO-K1 CHOP-promoter luciferase, tunicamycin-induced, 15-18 h. inhibition, % at 10 µM. 220,000 compounds, 3.8% hits;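 active means compounds that reduced the stress-induced luciferase reporter signal by more than about 70% of percent inhibition, limit read from the data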;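 further: 0% = tunicamycin plus vehicle and 100% = wells without tunicamycin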
WT yeast gro inh – growth inhibition of WT yeast, mitochondrial fusion screen. mitochondrial fusion phenotypic screen, WT strain. inhibition, % at 10 µM. 190,000 compounds, 2.1% hits; in the data active means inhibition above about 58%; tested in S. cerevisiae
Lmaj promast – inhibitors of Leishmania major promastigote growth; Leishmania major promastigotes, resazurin fluorescence viability; inhibition, % at 10 µM; 200,000 compounds, 9% hits; in the data active means inhibition above about 50%;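 further: promastigotes grown with compound for 44 hours at 28 °C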
RAM network inh – yeast RAM network inhibition; S. cerevisiae dse1pr::URA3 reporter, 5-FOA growth OD615, 2 d; analog-sensitive cbk1-as2 kinase mutant strain; inhibition, % at 50 µM; 190,000 compounds, 1.8% hits; AID 868;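 active means inhibition above a set limit, 3 SD over mean compound inhibition, cut at about 8.4% in these data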;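 further: 0% = DMSO-only wells with no growth and 100% = 10 µM 1-NA-PP1 full growth; inhibition rescues growth on 5-FOA so higher OD means more RAM inhibition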
* hit, by the source's call; nt = not tested or not shown.

SMILES | CHOP inh | WT yeast gro inh | Lmaj promast | RAM network inh
COc1ccc(Cl)cc1S(=O)(=O)N1CCN(Cc2ccc3c(c2)OCO3)CC1 | 73* | 65* | 72* | 0
CCN(CC)c1ccc(CNc2nc3ccccc3n2CC)cc1 | -9 | nt | nt | nt
Nc1ccccc1-c1nnc(SCc2ccccc2Cl)[nH]c1=O | 26 | 38 | -4 | 1
O=C(Nc1cccnc1)c1c(O)c2cccc3c2n(c1=O)CC3 | 80* | -37 | 6 | -1
Cc1cc(C)nc(NN2C(=O)/C(=C/c3ccc(O)cc3)SC2=S)n1 | 12 | -8 | 5 | 4
Cc1ccc(NCC(=O)N/N=C/c2cc3ccccc3nc2Cl)cc1 | 22 | 68* | 84* | 0
CC(C)(C)n1nnnc1C(c1cccs1)N1CCN(C(=O)c2ccco2)CC1 (stereo unspecified) | 5 | -14 | 12 | 1
Cc1cc(N2CCCC2)nc2ccc(NC(=S)NCCCN3CCC(C)CC3)cc12 | 4 | -8 | 100* | 3
CCc1cc2c(SCC(=O)c3ccc(Cl)s3)ncnc2s1 | 46 | 45 | -6 | 7
Cc1sc2nc(CSc3ccccc3)nc(N3CCOCC3)c2c1C | 72* | 53 | 82* | 1
O=[N+]([O-])c1cccc(C2NCC(c3ccccc3Cl)c3c2[nH]c2ccccc32)c1 (stereo unspecified) | 85* | 70* | 38 | 0
O=C(CSc1nc2ccccc2[nH]1)NCCc1ccc(Cl)cc1 | 6 | 4 | 56* | -2
C=CCOC(=O)C1=C(C)NC(SCC(N)=O)=C(C#N)C1c1cccs1 (stereo unspecified) | -2 | -4 | 4 | 5
O=C(NNC(=O)c1cccs1)c1ccc([N+](=O)[O-])cc1 | -13 | 9 | -9 | 2
CCc1ccc(NC(=S)N(CCCN2CCOCC2)Cc2ccco2)cc1 | 13 | 4 | -1 | -1
Clc1ccc(CN2C3=NCCN3c3ccccc32)cc1 | 71* | 3 | 38 | 2
CC1CC(C)CN(C(=S)Nc2ccc3nc4n(c(=O)c3c2)CCCCC4)C1 (stereo unspecified) | 1 | -10 | 85* | 0
Cc1ccnc(SCCn2c(N3CC(C)CC(C)C3)nc3c2c(=O)n(C)c(=O)n3C)n1 (stereo unspecified) | 8 | -1 | 58* | 2
Cc1sc2ncn(/N=C/c3ccco3)c(=O)c2c1C | -19 | nt | nt | nt
Cc1ccc(Cn2nnnc2CN2CCC(O)(c3ccccc3F)CC2)cc1 | 3 | -5 | 0 | 1
CC(C)(C)n1nnnc1C(c1cccnc1)N1CCN(c2cccc(C(F)(F)F)c2)CC1 (stereo unspecified) | 42 | -22 | 95* | -1
COc1cc2cc(/C=C/C(=O)c3ccco3)c(Cl)nc2cc1OC | -62 | -5 | 76* | 4
CCC1=C(OC(=O)N(CC)CC)N2C(=O)OC(=NCC3CC3)[C@]2(Cc2ccccc2)[C@H]2C1=CC[C@H]1C(=O)N(CC)C(=O)[C@H]12 | 9 | nt | nt | nt
COc1ccc(/C=N/NC(=O)c2cccc(NC(=O)c3ccccc3Cl)c2)c(OC)c1 | 4 | 4 | 53* | 1
CCOC(=O)c1sc(NC(=O)c2ccc(S(=O)(=O)N3CCCCC3)cc2)nc1-c1ccccc1 | 84* | -16 | 48 | 4
SMILES | CHOP inh | WT yeast gro inh | Lmaj promast | RAM network inh
Cc1cnc(NC(=O)c2c(-c3ccccc3)noc2C)s1 | 3 | nt | nt | nt
C=CCn1c(SCc2csc(C)n2)nc2sc3c(c2c1=O)CCCC3 | 58 | 70* | 0 | 9.3*
Cc1cc(OCC(=O)N2CCCC2)ccc1Cl | 7 | -4 | -6 | 2
CCc1nc(SCc2cccnc2)c2c(=O)n(C)c(=O)n(C)c2n1 | 38 | -11 | 26 | 1
CN(C)c1ccc(C2C3C(=O)NC(=O)C3ON2c2ccc(Cl)cc2)cc1 (stereo unspecified) | 52 | 7 | -9 | 0
CCOC(=O)Cn1c(=O)oc2cc(S(=O)(=O)N3CCc4ccccc43)ccc21 | 28 | 4 | 60* | 0
O=S(=O)(/C=C/c1ccccc1)Nc1ccc2c(c1)OCO2 | 55 | 12 | 0 | 2
O=C(NCc1cccnc1)c1ccc(S(=O)(=O)N2CCCCCC2)cc1 | 19 | -13 | 3 | 0
Cc1ccccc1C(=O)NNC(=O)CSc1nnc(-c2ccncc2)n1-c1ccccc1 | -15 | 1 | -5 | 0
O=C(Nc1c2ccccc2nc2ccccc12)C(Cl)(Cl)Cl | 32 | 33 | 100* | 1
Cc1cn2nc(N)c3ccccc3c2n1 | 6 | 21 | -3 | -1
O=C(Nc1ccc(N=Nc2ccccc2)cc1)c1ccc(Cl)cc1Cl | 77* | 26 | -6 | 2
Cc1nnc(SCC(=O)N2c3ccccc3Sc3ccccc32)n1N | -27 | -11 | -5 | 2
CC1Oc2ccccc2N(Cc2ccccc2Cl)C1=O (stereo unspecified) | 89* | 6 | 4 | 1
C=CCN1C(=O)C(Cc2ccc(F)cc2)S/C1=N/N=C/c1ccco1 (stereo unspecified) | 37 | 1 | -1 | 4
Cc1ccc(COc2ccc(/C=N/NC(=O)c3nnn(-c4nonc4N)c3COc3ccc(F)cc3)cc2)cc1 | 82* | nt | nt | nt
COC(=O)COc1cccc2c(=O)n(CC(=O)NCCc3ccccc3)ccc12 | -14 | -7 | -10 | -1
Cn1ccnc1Sc1cc(NCCCO)c([N+](=O)[O-])c2nonc12 | 96* | 4 | -2 | 1
CC1=CC(=NOC(=O)c2cccc([N+](=O)[O-])c2)C=C(C)C1=O | -31 | -8 | 100* | 0
COc1ccccc1N(C)S(=O)(=O)c1ccc(C(=O)Nc2ccc3nc(C)sc3c2)cc1 | 35 | 25 | 100* | 7
CC(C)NC(=S)Nc1ccc2cn[nH]c2c1 | 18 | -4 | -1 | 1
COC(=O)c1cc(Cl)c(NC(=O)/C=C/c2ccc(Cl)cc2Cl)cc1OC | 84* | 0 | -2 | 3
Oc1ccccc1N=Cc1c(O)ccc2oc3c(c12)CCCC3 | 10 | nt | nt | nt
CCCCn1c(/C=C/c2ccco2)nc2ccccc21 | -29 | 35 | 63* | 0
CCc1sc(NC(=O)c2cc3ccccc3oc2=O)nc1-c1cccs1 | -40 | -20 | -6 | 3
SMILES | CHOP inh | WT yeast gro inh | Lmaj promast | RAM network inh
COC(=O)[C@@H]1C[C@@H]2CC[C@@H](O)C[C@@H]2N1Cc1ccc(N2CCN(C)CC2)cc1 | 2 | nt | nt | nt
CCOc1nc(CC(C)C)c2c(c1C#N)CC(C)(C)OC2 | 74* | nt | nt | nt
Cc1cccc(-c2nc3cc(NC(=O)C4CCCO4)ccc3o2)c1 (stereo unspecified) | 12 | 39 | 75* | 1
Cc1ccc(S(=O)(=O)Nc2cc3c(C(=O)Nc4ccccc4)c(C)oc3c3ccccc23)cc1 | 13 | 27 | 61* | 6
CCC(C)c1ccc(NC(=S)Nc2ccc(OC)c(OC)c2)cc1 (stereo unspecified) | 15 | 72* | 1 | 4
COc1ccnc(CSC(N)=Nc2cccc(C(F)(F)F)c2)c1 | 27 | 22 | -3 | -1
CC1=C(C(=O)OCC2CCCO2)C(c2ccc(C)o2)C2=C(CC(c3ccc(F)cc3)CC2=O)N1 (stereo unspecified) | 19 | -8 | 4 | 3
Cc1ccc(Cn2ccc(=O)c(OCc3c(Cl)cccc3Cl)c2C)cc1 | 21 | 77* | 97* | -1
CCOC(=O)Cc1csc(NC(=S)NC(=O)c2ccccc2)n1 | 14 | 23 | -7 | 3

Screening data (PubChem BioAssay)
